From PubChem BioAssay AID1851 (National Center for Advancing Translational Sciences (NCATS), 2009)
The whole screen tested about 16,000 compounds, of which about 5,700 (36%) were called active. Roughly 24% stayed inconclusive and do not appear here. The list shows a part of the results. A number with no mark means an inactive call. Calls follow the shape of the dose curve; as a rule, active = well fitted curve in the direction sought with a large enough effect; inconclusive = small, poorly fitted or top-dose-only effect, or effect the other way; inactive = no such curve, though single readings can be large or run the other way.
% is scaled to controls: 0 for no effect and ±100 for the full control effect.

Each molecule was assayed against Cytochrome P450 1A2 (Homo sapiens) (UniProt P05177) (assay: Cytochrome panel assay with activity outcomes). Settings: recombinant CYP, pro-luciferin dealkylation, luminescence, p450-cyp1a2; series mostly up to 57.1 µM; activity, negative = inhibition: at the top concentration.
Cytochrome P450 1A2 (Homo sapiens), sequence (P05177 whole entry, looked up): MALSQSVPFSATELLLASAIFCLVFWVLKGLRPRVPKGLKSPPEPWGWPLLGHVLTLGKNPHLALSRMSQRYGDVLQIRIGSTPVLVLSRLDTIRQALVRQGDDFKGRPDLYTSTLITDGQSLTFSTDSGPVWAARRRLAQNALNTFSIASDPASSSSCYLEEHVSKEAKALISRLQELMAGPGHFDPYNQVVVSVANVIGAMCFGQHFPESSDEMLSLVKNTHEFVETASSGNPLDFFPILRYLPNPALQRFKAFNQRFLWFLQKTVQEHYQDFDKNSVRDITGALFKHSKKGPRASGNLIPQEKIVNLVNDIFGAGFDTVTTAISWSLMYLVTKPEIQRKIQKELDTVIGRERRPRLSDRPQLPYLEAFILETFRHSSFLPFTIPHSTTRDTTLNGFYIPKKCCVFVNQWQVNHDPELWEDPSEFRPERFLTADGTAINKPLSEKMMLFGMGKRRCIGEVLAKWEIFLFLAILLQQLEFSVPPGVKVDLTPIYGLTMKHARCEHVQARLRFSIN
With `Nc1nc(-c2cccnc2)cc(-c2cc(-c3cccnc3)nc(N)n2)n1` the “activity, negative = inhibition” value was -15.9% [at 2.29 µM].
With `c1cncc(-c2cc(NCc3cccs3)ncn2)c1` the AC50 was 1 µM (active).
`c1cncc(CNc2ncnc3ccc(-c4ccoc4)cc23)c1` was tested, and the AC50 was 0.316 µM (active).
In the case of `CN(C)c1nc(C#N)nc(N2CCOCC2)n1`, the AC50 is reported as 1.58 µM (active).
For `COc1cc2c(cc1OC)-c1cc(=Nc3c(C)cc(C)cc3C)n(C)c(=O)n1CC2`, the “activity, negative = inhibition” value was -18.3%.
In the case of `O=C(N/N=C/c1ccc(O)cc1)c1csc2ccccc12`, the AC50 is reported as 11.2 µM (active).
In the case of `CN(Cc1ccco1)C(=O)C1CCC(=O)N1Cc1ccc(F)cc1` (stereo not drawn), the “activity, negative = inhibition” value is reported as 17.4%.
`CO[C@H]1C[C@@H]2C[C@H](O)C[C@@H](CC(=O)O[C@@H](/C=C\CC(C)C)C[C@@H]3CC[C@H](C)[C@@H](C1)O3)O2` showed an activity, negative = inhibition of -2.91% [at 11.4 µM].
For `O=C(CSc1nnc(-c2ccc(Cl)cc2Cl)n1C1CCCCC1)NC1CCS(=O)(=O)C1` (stereo not drawn), the “activity, negative = inhibition” value was 0.975%.
For `COc1ccccc1CN1CC2(CCN(S(=O)(=O)c3ccccc3)CC2)C1`, the “activity, negative = inhibition” value was 18.1%.
For `Cc1cc2ccccc2n1CCNC(=O)c1ccccc1`, the AC50 was 4.47 µM (active).
`O=C(O)CSc1ccn(Cc2ccccc2)c1` was tested, and the activity, negative = inhibition was -14.3% [at 11.4 µM].
With `Cc1cc2c(s1)CCCCC(=O)N2` the “activity, negative = inhibition” value was -20.4%.
With `CN=C(N)/N=C(\N)Nc1cc2ccccc2c2ccccc12` the AC50 was 0.251 µM (active).
In the case of `CC(=O)c1c(O)cc(=O)n(-c2ccccc2)c1-c1cccc2ccccc12`, the “activity, negative = inhibition” value is reported as 8.95%.
For `COc1cc(OC)cc(C(=O)NC(=S)Nc2ccc(Cl)c(C(=O)O)c2)c1`, the “activity, negative = inhibition” value was -4.61%.
`CCOc1cc(CNCCCN2CCOCC2)cc(Br)c1OCC(=O)Nc1cccc(C(F)(F)F)c1` was tested, and the “activity, negative = inhibition” value was -15.4%.
In the case of `CS(=O)(=O)Nc1c(O)ccc2c1CCC[C@H]2C1=NCCN1`, the “activity, negative = inhibition” value is reported as -8.28%.
For `O=[N+]([O-])c1ccc(C=Nc2ccc(Cl)cc2Cl)s1`, the AC50 was 2 µM (active).
With `CC(=O)Nc1ccc(NC(=O)C2CCN(S(=O)(=O)c3cccc4nonc34)CC2)cc1` the “activity, negative = inhibition” value was -2.52%.
`CSc1ccc(CNc2ccccc2)cc1` was tested, and the AC50 was 25.1 µM (active).
`CCOc1ccc(OCC)c(-c2c(=O)n(OCc3ccccc3C(=O)OC)c3ccccc3[n+]2[O-])c1` was tested, and the “activity, negative = inhibition” value was -26%.
`[O-][N+](CCO)(CCO)c1ncnc2nc[nH]c12` showed an activity, negative = inhibition of -5.88% [at 11.4 µM].
In the case of `Cc1cnc(CNc2ccnc(-c3ccccc3C)n2)cn1`, the AC50 is reported as 12.6 µM (active).
In the case of `Nc1c(O)cccc1C(=O)C[C@@H](N)C(=O)O`, the activity, negative = inhibition is reported as -7.38% [at 25.6 µM].
With `O=C(Oc1ccccc1[N+](=O)[O-])c1cccnc1` the AC50 was 20 µM (active).
`O=[N+]([O-])/C=C/c1cn(Cc2ccccc2)c2ccccc12` was tested, and the AC50 was 3.55 µM (active).
For `O=C(CNCCO)N1CCc2ccccc21`, the “activity, negative = inhibition” value was -26.8%.
For `CCOC(=O)c1nnn(-c2nonc2N)c1-c1ccccc1`, the AC50 was 0.891 µM (active).
`CC(C)(N=NC(C)(C)C(=N)N)C(=N)N` was tested, and the “activity, negative = inhibition” value was -4.86% [at 11.4 µM].
With `O=C(c1ccc(CN2CCc3ccccc3C2)cc1)N1CCc2ccccc2C1` the “activity, negative = inhibition” value was -22.3%.
With `COc1ccc(CNc2ncncc2-c2ccccc2C(F)(F)F)c(OC)c1` the AC50 was 15.8 µM (active).
`COc1cc2c(cc1C(F)(F)F)N(C(=O)Nc1cc(F)cc(-c3cccnc3)c1)CC2` was tested, and the AC50 was 0.316 µM (active).
In the case of `Cc1c(NC(=O)CN2CCN(c3ccccc3)CC2)c(=O)n(-c2ccccc2)n1C`, the “activity, negative = inhibition” value is reported as 0.0126%.
With `c1ccc2c(CN3CCN(Cc4c[nH]c5ccccc45)CC3)c[nH]c2c1` the activity, negative = inhibition was -18.1% [at 2.29 µM].
For `Cc1ccc(S(=O)(=O)N[C@H](C(=O)Oc2ccc3c(C(F)(F)F)cc(=O)oc3c2)c2ccccc2)cc1`, the AC50 was 1.78 µM (active).
With `COc1ccc(C(C)=O)c(OC(=O)c2ccco2)c1` the AC50 was 2 µM (active).
For `COc1cccc([C@@H]2Oc3ccc(OC)cc3/C(=N/O[C@@H](C)c3cc(-c4c(C)cc(C)cc4C)no3)[C@@H]2O)c1`, the “activity, negative = inhibition” value was -10.9% [at 11.4 µM].
With `C/C(=N/NS(=O)(=O)c1ccc(C)cc1)P(=O)(O)O` the activity, negative = inhibition was -10% [at 11.4 µM].
`CCOC(=O)N1N=C(c2ccccc2)CC1(O)C(F)(F)F` (stereo not drawn) was tested, and the AC50 was 15.8 µM (active).
With `CC(C)CN1CC2(CCN(C(=O)c3cccc(F)c3)CC2)C1` the “activity, negative = inhibition” value was 3.33%.
For `Cn1c(=O)n2n(c1=O)[C@H]1[C@H](O)[C@H]3O[C@@H]3/C(=N/OC[C@@H](O)COCc3ccco3)[C@@H]1CC2`, the activity, negative = inhibition was 2.55% [at 11.4 µM].
For `CCCCCCCCn1cc(C(C)=O)c(=O)[nH]c1=O`, the AC50 was 15.8 µM (active).
In the case of `CC(C)NC(=O)N1CCCC2(CCN(C(=O)c3ccco3)CC2)C1`, the “activity, negative = inhibition” value is reported as 7.44%.
For `CN1CCCCC1=NCCCn1cnc2c1c(=O)n(C)c(=O)n2C`, the “activity, negative = inhibition” value was -12.6%.
In the case of `CCCCn1c(NCc2ccccc2NS(=O)(=O)c2ccc(C)cc2)nc2ccccc21`, the “activity, negative = inhibition” value is reported as 4.94%.
Work on `OCCCSCCO` yielded an activity, negative = inhibition of -19.1% [at 2.29 µM].
With `Cc1cc(C)c(S(C)(=O)=O)c(Oc2ccc(C(C)(C)C)cc2)n1` the AC50 was 4.47 µM (active).
In the case of `COc1ccc(S(=O)(=O)N2CCCCCC2)cc1N(C)S(=O)(=O)c1ccc(Cl)cc1`, the AC50 is reported as “inactive”.
`O=C(O)CCCSc1nc2ccccc2s1` showed an activity, negative = inhibition of -16.9% [at 11.4 µM].
For `COC(=O)c1c(-c2ccccc2)csc1NC(=O)CSc1ncnc2sc(C)c(C)c12`, the “activity, negative = inhibition” value was -28.3%.
For `CN1CCN(CCC=C2c3ccccc3Sc3ccc(S(=O)(=O)N(C)C)cc32)CC1`, the “activity, negative = inhibition” value was -7.27%.
In the case of `CC(C)(Oc1ccc(-c2cccc3ccccc23)cc1)C(=O)O`, the “activity, negative = inhibition” value is reported as 8.77% [at 11.4 µM].
For `CC1CCCN(C/C=C/c2ccccc2[N+](=O)[O-])C1` (stereo not drawn), the AC50 was 14.1 µM (active).
For `CCCCOC(=O)NS(=O)(=O)c1sc(CC(C)C)cc1-c1ccc(Cn2c(CC)nc3c(C)cc(C)nc32)cc1`, the AC50 was 31.6 µM (active).
With `CCOC(=O)C1=C(C)N=C2c3ccccc3C(=O)C2C1c1ccc(Cl)cc1` (stereo not drawn) the AC50 was 3.16 µM (active).
For `COC(=O)[C@@]1(Cc2ccccc2)[C@H]2c3cc(C(=O)N4CCCC4)n(Cc4ccc(C(F)(F)F)nc4)c3C[C@H]2CN1C(=O)c1ccccc1`, the “activity, negative = inhibition” value was -10.8%.
`O=C(Nc1ccccc1)[C@@]12C[C@@H]1/C(=N/O)c1ccccc1O2` was tested, and the AC50 was 2.51 µM (active).
For `FC(F)(F)c1ccccc1-c1ccc2ncnc(N3CCOCC3)c2c1`, the AC50 was 0.251 µM (active).
For `CC(=O)c1cn(CC(=O)Nc2c(C)cccc2C)c2ccccc12`, the “activity, negative = inhibition” value was -15.1%.
In the case of `O=C(c1cc(-c2cccs2)on1)N1CCN(c2ccc(F)cc2)CC1`, the AC50 is reported as 2.82 µM (active).
With `COc1ccc(NC(=O)N2CC3(CCN(C(=O)c4csnn4)CC3)C2)cc1` the “activity, negative = inhibition” value was 2.39%.
`Cc1cc(-c2c(C)[nH]n(-c3ccccc3)c2=O)n(-c2ccccc2)n1` was tested, and the “activity, negative = inhibition” value was -7.47%.
